Compound activity: PubChem, National Center for Advancing Translational Sciences (NCATS)
Cruzain noTriton: qHTS Assay for Promiscuous and Specific Inhibitors of Cruzain (without detergent); Cruzipain (Trypanosoma cruzi), P25779; purified cruzain, Z-FR-AMC fluorescence, no detergent; Potency, µM, for the others: max response, negative = inhibition, actives largely listed as inhibitors; 200,000 tested, 2.3% active;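 further: plate controls were enzyme without inhibitor for no effect and buffer without enzyme for full effect; nearly all actives have a fitted effect of over 40% in size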
Target sequence (P25779 123-467 limits assumed): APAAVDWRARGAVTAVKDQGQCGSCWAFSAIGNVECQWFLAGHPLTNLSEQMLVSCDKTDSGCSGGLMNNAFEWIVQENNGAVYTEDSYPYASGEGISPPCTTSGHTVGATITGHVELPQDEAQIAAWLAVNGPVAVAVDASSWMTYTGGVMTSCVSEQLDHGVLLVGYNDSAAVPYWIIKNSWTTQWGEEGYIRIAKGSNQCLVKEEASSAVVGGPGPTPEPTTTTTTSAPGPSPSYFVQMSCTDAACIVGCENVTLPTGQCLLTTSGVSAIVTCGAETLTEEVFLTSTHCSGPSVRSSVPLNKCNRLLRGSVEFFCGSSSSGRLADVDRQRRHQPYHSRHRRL
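Detergent-free condition (0.00005% Triton X-100) in acetate buffer pH 5.5 with DTT. 1.5 nM enzyme and compound were pre-mixed 15 min, then 2 uM Z-FR-AMC substrate added; reaction progress from fluorescence change between first and third reads (60 s).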
Cruzain Triton: qHTS Assay for Promiscuous and Specific Inhibitors of Cruzain (with detergent); purified cruzain, Z-FR-AMC fluorescence, 0.01% Triton; Potency, µM, for the others: max response, negative = inhibition, most hits filed as inhibitors; 200,000 tested, 0.43% active;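 further: plate controls were neutral wells for no effect and buffer without enzyme for full effect; nearly all actives have a fitted effect of over 40% in size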
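Sodium acetate buffer (100 mM, pH 5.5) containing 5 mM DTT and 0.01% Triton X-100 hosted 1.5 nM cruzain and test compound for 15 min at room temperature. Cleavage of 2 uM Z-FR-AMC was then tracked by fluorescence.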
Active calls of the source: *; u = inconclusive. Rows were chosen to be rich in hits. Some 2.4% of all compounds tested hit in one or more screens of this group. The call rests on the fitted dose curve; in most records, active means well fitted curve in the direction sought with a large enough effect; inconclusive means small, poorly fitted or top-dose-only effect, or another doubt; inactive means no such curve, though single readings can be large; an effect the other way counts as inactive or inconclusive. Potency means the concentration at half of the fitted maximal effect.

SMILES | Cruzain noTriton | Cruzain Triton
Oc1cc(CN2COc3ccccc32)c(O)cc1CNC1CCCCC1 | -6.6% | 0.7%
CCn1c(C)c(C2N3CC4(C)CN2CC(CC)(C3)C4=O)c2ccccc21 (stereo not given) | 6.6% | -1.5%
Cn1ncc(Br)c1C(=O)N1CCOCC1 | 0.6% | 1.2%
Cc1ccc(C)c(S(=O)(=O)NCC(=O)NCc2ccco2)c1 | 3.4% | -2.5%
O=C(OCC(=O)N1CCN(C(=O)c2ccco2)CC1)C1=COCCO1 | -12.8% | 2.1%
COc1ccc(/C=C2/SC(=O)N(CC(O)Cn3c4ccccc4c4ccccc43)C2=O)cc1 (stereo not given) | 10µM* | -4.5%
COc1cc2c(cc1NC(=O)CSCC(=O)O)oc1ccccc12 | -18.5% | -4.6%
O=C(NCc1ccccn1)c1ccc(=O)oc1 | -16.8% | -7.1%
CCCCNC(=O)CSc1nnc(-c2c[nH]c3ccccc23)n1CC1CCCO1 (stereo not given) | 6.3% | 8.9%
CCNC(=S)N/N=C/c1ccc(OCCOc2ccccc2C)cc1 | 15.8µM* | 1.6%
COc1cc2oc(=O)cc(-c3cccc(-c4ccc(C(F)(F)F)cc4)c3)c2c(OC)c1OC | -23.7% | 0.3%
O=C(/C=C\NCC(=O)c1ccccc1)c1ccc(F)cc1 | -22.5% | -14.7%
Cc1ccc(C)c2[nH]c(=O)c(CN(Cc3cccs3)C(=S)NCc3ccco3)cc12 | 20µM* | -1.8%
CCOc1ccccc1-n1c(CN2CCN(C(=O)c3ccco3)CC2)nc2ccccc2c1=O | 14.3% | -2.9%
Cc1ccc2nc(-c3ccco3)c(Nc3ccccc3)n2c1 | -8.9% | 1.2%
CCCOc1ccc(-c2nc(C#N)c(N3CCc4ccccc4C3)o2)cc1 | -92.4% | 25.1µM*
COc1cc(/C=N/Nc2nc(C)cc(C)n2)ccc1OC(=O)c1ccco1 | 5.7% | -6.5%
Cc1ccc(N2CC(NC(=O)c3cc4ccccc4o3)CC2=O)cc1C (stereo not given) | -3.5% | -3.0%
Cc1ccc(-c2nn(-c3ccccc3)cc2/C=N/NC(=O)c2ccc(Br)o2)cc1 | u | 1.4%
Cc1c(C2=CCN(S(=O)(=O)c3ccc(Br)cc3)CC2)c2ccccc2n1C | 10µM* | -2.4%
COc1ccc(C(=O)N(c2ccc(C)cc2)S(=O)(=O)c2ccc(C)cc2)cc1 | u | -2.9%
c1ccc2c(c1)NC(CN1CCOCC1)CO2 (stereo not given) | -0.4% | 2.3%
COC(=O)c1cccc(NC(=O)Nc2cc(C(=O)NCc3cccc(F)c3)ccc2N2CCCC2)c1 | u | -3.5%
CCC(=O)Nc1nc(C)c(-c2csc(Nc3ccc(S(=O)(=O)Nc4cc(C)on4)cc3)n2)s1 | -17.8% | -0.9%
COc1ccccc1NC(=O)CSc1nc2nccnc2c(=O)n1CCc1c[nH]c2ccccc12 | 3.6% | -2.7%
SMILES | Cruzain noTriton | Cruzain Triton
COc1cccc(OCc2nc3c4cnn(-c5ccccc5)c4ncn3n2)c1 | 25.1µM* | 8.2%
N#Cc1ccccc1NC(=O)C(=O)NCCc1csc2nc(-c3cccc(F)c3)nn12 | -6.5% | -1.0%
Cc1nn(-c2ccccn2)c2c1C(c1c(F)cccc1Cl)C1=C(N2)c2ccccc2C1=O (stereo not given) | 25.1µM* | -5.6%
CC1CCc2c(sc(NC(=O)C3c4ccccc4Oc4ccccc43)c2C(N)=O)C1 (stereo not given) | 25.1µM* | -6.3%
N#Cc1ccc(-c2cccnc2)nc1SCC(=O)Nc1sc2c(c1C#N)CCC2 | -0.6% | 2.6%
Cc1c(NC(=O)CSc2ccc(Cl)cc2)cccc1-c1nc2cc(Cl)ccc2o1 | 25.1µM* | -1.2%
Cc1cc(Oc2ccc(-c3nnc(-c4ccccc4)o3)cc2[N+](=O)[O-])ccc1Cl | 12.6µM* | 0.1%
COc1ccc(/C=C/c2nnc(NC(=O)CSc3ccc(Cl)cc3)s2)cc1 | 10µM* | -1.3%
O=C(NC(=S)Nc1cc(-c2nc3ccccc3[nH]2)ccc1Cl)c1ccc2c(c1)OCO2 | 31.6µM* | 17.8µM*
CCOc1ccc(CNC(=O)c2cnc3sc(N4CCCCCC4)nn3c2=O)cc1OC | 6.7% | -0.1%
C=CCOc1c(Br)cc(/C=N/NC(N)=O)cc1OC | 7.2% | -3.5%
CCNC(=S)N/N=C/c1c(Cl)cccc1Cl | -18.1% | -1.4%
CC(=O)c1cccc(NC(=O)COC(=O)[C@@H](NC(=O)OCc2ccccc2)C(C)C)c1 | 25.1µM* | 15.8µM*
COc1cccc(-c2cc(C(=O)Nc3nc4ccccc4s3)c3ccccc3n2)c1 | 12.6µM* | -0.7%
CC(=O)c1c(C)[nH]c(C(=O)Nc2nc(-c3ccc(-c4ccccc4)cc3)cs2)c1C | 10µM* | -2.8%
Cc1cc(C)cc(-n2nnnc2SCC(=O)Nc2nc(-c3ccc(F)cc3)cs2)c1 | 25.1µM* | 5.5%
Cc1ccc(C)c2sc(NC(=O)c3nc4ccccc4s3)nc12 | 10µM* | -1.2%
O=[N+]([O-])c1cccc2ccc(/C=C/c3ccc(C(F)(F)F)cc3)nc12 | -3.8% | -9.8%
CCN(CC)S(=O)(=O)c1ccc(NC(=O)C2c3ccccc3Oc3ccccc32)cc1 | u | -5.0%
CCOC(=O)c1ccc(N2CCN(c3cccc(Cl)c3)CC2)c(NC(=O)Nc2ccc(Cl)cc2)c1 | 3.98µM* | 0.6%
Cc1ccc(C)c(NC(=O)c2ncn[nH]2)c1 | -7.8% | 6.1%
CCCCOC(=O)C1=C(C)Nc2ncnn2C1c1cc(OC)ccc1OC (stereo not given) | 5.3% | 4.4%
O=C(CCC(=O)OCC(=O)c1ccc(-c2ccccc2)cc1)Nc1cccc(Cl)c1 | 25.1µM* | 2.4%
CCOC(=O)Cc1nnc(Nc2cccc(O)c2)c2ccccc12 | 5.4% | -0.9%
CCOC(=O)c1c(C)[nH]c(C)c1C(=O)CSc1nc2ccccc2c(=O)n1-c1ccc(Cl)cc1 | 10.7% | -6.3%
SMILES | Cruzain noTriton | Cruzain Triton
CCc1ccccc1-n1c2c(cc(-c3nc(-c4ccc(Cl)cc4)cs3)c1=O)C(=O)CC(C)(C)C2 | -6.9% | -0.7%
CCCCCCOc1ccc(C2C(=O)N(C3CCCCC3)CC(=O)N2CCCC)cc1 (stereo not given) | 20.6% | 0.3%
O=c1c2[nH]c3ccc(F)cc3c2ncn1CCCN1CCOCC1 | -2.1% | 1.3%
O=C(N/N=C\c1cn(-c2ccccc2)nc1-c1ccccc1)c1ccc(Br)o1 | 25.1µM* | 2.5%
CCc1nnc(NC(=O)c2ccc(-c3cc(C(F)(F)F)ccc3Cl)o2)s1 | -8.1% | -3.7%
Cc1ccc(NC(=S)NC(=O)c2ccc(F)cc2)cc1S(=O)(=O)Nc1ccccc1Cl | u | -5.2%
O=C(CNC(=O)c1ccccc1)NCCc1nc2ccccc2[nH]1 | -16.7% | -6.0%
O=C(Nc1nc(-c2ccccc2)cs1)c1cccs1 | 1.8% | -7.7%
CC1(C)Cc2c(C#N)c(N3CCN(C(=O)c4ccccc4Cl)CC3)nc(-c3ccco3)c2CS1 | u | 11.2µM*
N#CC(C#N)=C1C=CC=CN1/C(=C\c1ccco1)C(=O)c1ccc(Cl)cc1 | -14.3% | -21.8%
O=C(Nc1ccccc1)c1ccc(OC(=O)c2cc3ccccc3o2)cc1 | 12.6µM* | 8.0%
Cc1cccc(Nc2nc3c(S(=O)(=O)c4ccccc4)nnn3c3ccccc23)c1 | 25.1µM* | -2.5%
O=C1S/C(=C\c2ccccc2)C(=O)N1CC(O)Cn1c2ccccc2c2ccccc21 (stereo not given) | 31.6µM* | -3.8%
O=C(COc1ccc(Cl)cc1)Nc1ccc(O)c(-c2nc3ccccc3s2)c1 | 2.2% | 1.7%
CC(C)=C(C#N)c1nc2ccccc2s1 | -4.7% | -6.9%
O=c1cc(-c2ccccc2)nc2nc[nH]n12 | -5.0% | 1.8%
Cc1cccc(-c2nnc(SCC(=O)Nc3ccc(C)c(C)c3)o2)c1 | -10.9% | -0.7%
CC1CCCCN1c1csc2ccc(F)cc2c1=O (stereo not given) | -9.0% | -3.3%
